# In PubChem BioAssay (NCI):
# The panel holds about 83,000 compounds, 20% with a hit somewhere; the sample as a whole holds those more often.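 Plates (96-well) were seeded with cells, treated with compound at one concentration, and incubated for 48 hours before percent growth was determined.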 Values without a mark were called inactive. Calls of active or inactive are those of the source. Rule for the calls: active = growth percent below 10; inactive = the rest.
# Columns and labels:
# Test in all cases: NCI-60 one-dose screen, 48 h (100 = growth as untreated, 0 = no growth, -100 = all killed)
# Settings in all cases: 10 µM unless noted
# [1] = system: HCT-15 colon
# [2] = system: HT29 colon
# [3] = system: SNB-75 CNS
# [4] = system: SNB-19 CNS
# [5] = system: U251 CNS
# [6] = system: PC-3 prostate
# [7] = system: SK-MEL-5 melanoma
# [8] = system: UACC-62 melanoma
# [9] = system: LOX IMVI melanoma
# [10] = system: SK-MEL-28 melanoma
Compound,growth [1],growth [2],growth [3],growth [4],growth [5],growth [6],growth [7],growth [8],growth [9],growth [10]
O=C1CCC23OC(C(O)c4ccccc4N12)C1C(Br)=NOC13 (stereo not given),97.4%,106%,80.8%,108%,107%,99.2%,111%,109%,99.7%,106%
CS(=O)(=O)O[C@@H]1C(=O)N(c2cc3c4ccccc4ccc3c3ccccc23)[C@H]1c1ccc(F)cn1,29.1%,3.71% (active),-0.245% (active),38.3%,29.5%,34.7%,13.6%,34%,34.2%,68.6%
COc1ccc(-n2nc(C(=O)NCC(=O)O)nc2-c2ccccc2)cc1,113%,98.7%,103%,100%,107%,103%,100%,102%,94.1%,108%
COc1ccc(-c2nnc(N3CCN(C(=O)CN4CCN(c5ccccc5)CC4)CC3)nc2-c2ccc(OC)cc2)cc1,18.5%,3.46% (active),49.9%,53.5%,37%,7.93% (active),8.21% (active),52.1%,41.2%,56.5%
Cn1nc(C(F)(F)F)c(-c2cc(C(F)(F)F)cc(C(F)(F)F)c2)c1-c1ccc(OCc2ccc(Cl)cc2)cc1O,7.5% (active),3.77% (active),4.92% (active),22.6%,6.17% (active),10.7%,-36.6% (active),3.02% (active),6.23% (active),28%
O=C1Nc2ccc(Cl)cc2/C1=N/c1nc(-c2ccc(F)cc2)cs1,43.9%,22.6%,58.6%,34.1%,25.4%,17.4%,41.7%,7.64% (active),19.5%,42.6%
COC(=O)c1ccc2c(c1)NC(=O)[C@@H]1CCCN21,96.6%,98.5%,83.1%,94.2%,102%,100%,96.8%,94.6%,88.5%,106%
Cc1ccc(C2=N[C@H]3CCC[C@@H]3N(c3ccccc3)C(C(Cl)Cl)=N2)cc1,99%,89.7%,77%,113%,112%,101%,104%,105%,87.9%,101%
C=C1C(=O)O[C@H]2[C@H]1CC/C(COC(=O)c1cn(C)c3ccccc13)=C\CC[C@@]1(C)O[C@@H]21,-44.9% (active),-77.2% (active),59%,25.6%,11.7%,-55.1% (active),4.24% (active),-51.1% (active),-86.5% (active),-22% (active)
O=C1[C@@H](OS(=O)(=O)CC(F)(F)F)[C@H](c2ccc(F)cn2)N1c1cc2c3ccccc3ccc2c2ccccc12,61.9%,64.1%,83.4%,77.9%,69.2%,62.8%,67.2%,58.3%,70.3%,79.7%
CC(C)(C#N)c1cc(F)cc(C(=O)Nc2cc(Nc3ncccc3-c3ncnc4nc[nH]c34)ccc2F)c1,37.8%,10.1%,78.7%,58%,40.7%,54.2%,20.3%,9.35% (active),-23.6% (active),18.5%
COc1ccc(-c2nnc(N3CCN(C(=O)CN4CCN(c5ccc(OC)cc5)CC4)CC3)nc2-c2ccc(OC)cc2)cc1,-40.9% (active),4.12% (active),65.7%,96.1%,4.4% (active),-96.4% (active),-50.2% (active),-48.2% (active),-63.3% (active),-84.1% (active)
COc1cc2nc3c(=O)n(-c4ccc(C#N)cc4)cnn3c(=O)c2cc1OC,100%,100%,73.9%,97.7%,102%,98.3%,96.1%,95.1%,95.4%,99.8%
O=C(O)c1cc(N=Nc2ccc(-c3ccc(N=Nc4c(S(=O)(=O)O)cc5ccc(Nc6ccccc6)cc5c4O)cc3)cc2)ccc1O,100%,99.9%,85.2%,102%,103%,96.4%,106%,93.7%,95.6%,107%
COc1cc(C2=NNC(c3ccc(N(C)C)cc3)C2)cc(OC)c1OC (stereo not given),30.9%,6.34% (active),37.8%,8.5% (active),28.8%,29.3%,-4.54% (active),40.8%,49.4%,79.4%
COc1ccc2oc(=O)cc(-c3c(C#N)c(N)n4nc(N)c(C#N)c4c3C#N)c2c1,102%,90.7%,116%,112%,101%,104%,99%,107%,95%,107%
O=c1[nH]nc(-c2ccccc2)c2sc(NC(=S)Nc3ccc(Cl)cc3)nc12,89.9%,74.8%,84.1%,102%,92.1%,92%,101%,92.6%,92.4%,110%
COc1cc(C(C)c2ccc3c(ccn3C)c2)cc(OC)c1OC (stereo not given),15.9%,3.88% (active),47%,33.5%,14.4%,23.2%,-51.8% (active),32.7%,23.2%,67%
Nc1cc(N)nc(SCC(=O)O)n1,110%,85.1%,100%,100%,93.4%,89.9%,99.8%,99.1%,97.4%,106%
COc1ccc2nc3c(n2c1)C(=O)C(=O)c1ccccc1-3,-60.2% (active),64%,-54.4% (active),-30.9% (active),-59.4% (active),22.3%,-99.5% (active),-91.1% (active),-68.4% (active),-83.2% (active)
